miR-122 inh – miR-122 sensor activation; 340,000 tested, 0.14% active; AID 623901; activation, % at 12.5 µM; Huh7 psiCHECK-miR122 Renilla luciferase sensor, 48 h;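 active means mean activation of 30% or more, with every replicate also reaching 30%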;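 further: 0% = median of neutral control wells and 100% = median of positive control wells; higher luciferase signal means stronger suppression of miR-122 activity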
Active calls of the source: *. The sample as a whole holds a higher share of hits than the screen did.

SMILES	miR-122 inh
C[C@@H](O)C#Cc1ccc2c(c1)O[C@@H](CN(C)C(=O)c1ccncc1)[C@@H](C)CN([C@@H](C)CO)S2(=O)=O	2.2
C[C@H]1CN([C@@H](C)CO)C(=O)c2cc(C#CC3(O)CCCC3)cnc2O[C@H]1CN(C)S(=O)(=O)c1cccc(F)c1	-4.3
Cc1ccc(OCC(O)Cn2c(=N)n(Cc3ccccc3)c3ccccc32)cc1 (stereo not drawn)	90.0*
C[C@@H]1CN([C@@H](C)CO)S(=O)(=O)c2ccc(C#CCC3CCCC3)cc2O[C@@H]1CN(C)C(=O)CN(C)C	7.0
CCCNC(=O)Nc1ccc2c(c1)OC[C@@H](C)N(C)C[C@H](C)[C@H](OC)CN(C)C2=O	0.0
O=C(C1CCCCC1)N1C[C@H]2[C@@H](c3ccccc31)[C@@H](CO)N2C(=O)c1ccccc1	-260.0
C[C@H](O)C#Cc1cnc2c(c1)C(=O)N([C@H](C)CO)C[C@@H](C)[C@@H](CN(C)Cc1cncnc1)O2	5.6
CNC(=O)c1nnsc1S(=O)(=O)c1ccc(Cl)cc1	30.9*
CC(OC(=O)c1cccc(S(=O)(=O)Nc2cccc(C(F)(F)F)c2)c1)C(=O)Nc1ccc2c(c1)OCCO2 (stereo not drawn)	-101.3
C[C@H]1CN([C@@H](C)CO)C(=O)c2cc(-c3cncnc3)cnc2O[C@@H]1CN(C)Cc1ccncc1	-2.6
C[C@H](CO)N1C[C@H](C)[C@@H](CN(C)Cc2cncnc2)Oc2ncc(C#CC3(O)CCCC3)cc2C1=O	-1.1
C[C@@H]1CN([C@H](C)CO)S(=O)(=O)c2ccc(C#C[C@@H](C)O)cc2O[C@@H]1CN(C)Cc1cncnc1	0.0
CC1(C)CC(=O)c2cnc(NC(=O)c3ccco3)nc2C1	37.6*
CCC(=O)N(C)C[C@H]1Oc2ncc(C#C[C@@H](C)O)cc2C(=O)N([C@H](C)CO)C[C@@H]1C	-4.2
CCCCCCCN(C(=O)CCl)c1cccc(C)c1	66.3*
C[C@@H]1CN([C@H](C)CO)C(=O)c2cc(C#Cc3cccnc3)cnc2O[C@@H]1CN(C)S(C)(=O)=O	-5.9
COCC(=O)N(C)C[C@@H]1Oc2ncc(C#Cc3ccncc3)cc2C(=O)N([C@@H](C)CO)C[C@H]1C	-0.5
Cc1cc(C(=O)N/N=C/c2cc(Br)ccc2OC(=O)c2ccccc2)n[nH]1	32.5*
C[C@@H]1CN([C@H](C)CO)C(=O)c2cc(C3=CCCCC3)cnc2O[C@@H]1CN(C)C(=O)c1ccc(F)cc1	-3.4
O=C(Nc1ncc(Cc2cccc(C(F)(F)F)c2)s1)c1ccc(-c2cccc([N+](=O)[O-])c2)o1	31.7*
C[C@@H]1CN([C@H](C)CO)C(=O)c2cc(C#CC3(O)CCCC3)cnc2O[C@H]1CN(C)S(=O)(=O)c1cccc(F)c1	6.0
CCC(=O)Nc1ccc2c(c1)OC[C@@H](C)N(C(=O)CN1CCOCC1)C[C@@H](C)[C@H](OC)CN(C)C2=O	-7.5
CCCC#Cc1ccc2c(c1)O[C@@H](CN(C)C(=O)CC)[C@@H](C)CN([C@@H](C)CO)S2(=O)=O	0.4
COc1cccc(NC(=O)N(C)C[C@H]2Oc3ncc(C#Cc4ccccc4)cc3C(=O)N([C@H](C)CO)C[C@@H]2C)c1	5.1
COCC#Cc1ccc2c(c1)O[C@@H](CN(C)C(=O)C1CCOCC1)[C@@H](C)CN([C@@H](C)CO)S2(=O)=O	1.8
SMILES	miR-122 inh
CC(C)NC(=O)N(C)C[C@H]1Oc2cc(C3=CCCCC3)ccc2S(=O)(=O)N([C@H](C)CO)C[C@@H]1C	-24.8
O=C(Nc1ccccc1)c1cc([N+](=O)[O-])ccc1NC1CCCCC1	-122.8
C[C@@H]1CN([C@H](C)CO)C(=O)c2cc(-c3cccnc3)cnc2O[C@H]1CN(C)Cc1ccc(Oc2ccccc2)cc1	-0.4
COc1ccc(C#Cc2ccc3c(c2)O[C@@H](CN(C)C(=O)NC2CCCCC2)[C@H](C)CN([C@H](C)CO)S3(=O)=O)cc1	-23.1
C[C@H](CO)N1C[C@H](C)[C@H](CN(C)S(=O)(=O)c2cccc(F)c2)Oc2ncc(C#CC3(O)CCCC3)cc2C1=O	7.2
COc1cc2nc(C3CCC3)n(NC(=O)C3CCCC(OC)C3)c(=O)c2cc1OC (stereo not drawn)	34.4*
COc1ccccc1C#Cc1ccc2c(c1)O[C@@H](CN(C)Cc1ccncc1)[C@H](C)CN([C@H](C)CO)S2(=O)=O	6.6
O=C(COc1ccc(S(=O)(=O)NC2CCCCC2)cc1)Nc1ccc2c(c1)OCCO2	-101.2
COc1ccc(Oc2ccc(N/C=C3\CCCC3=O)cc2)cc1	35.9*
CN1C(=O)c2cc(NC(=O)NC3CCCC3)ccc2OC[C@H]2O[C@@H](CC(=O)O)CC[C@H]21	-137.5
CCCNC(=O)N(C)C[C@@H]1Oc2ncc(C#C[C@@H](C)O)cc2C(=O)N([C@H](C)CO)C[C@H]1C	2.5
Cc1ccc(C2CC(C(F)(F)F)n3nc(C(=O)NCc4ccco4)cc3N2)cc1 (stereo not drawn)	40.9*
C[C@@H]1CN([C@H](C)CO)C(=O)c2cccc(NC(=O)NC3CCCCC3)c2O[C@H]1CN(C)Cc1ccc(Cl)c(Cl)c1	-117.8
C[C@@H]1CN([C@@H](C)CO)S(=O)(=O)c2ccc(C#CCN(C)C)cc2O[C@@H]1CN(C)C(=O)CN(C)C	4.9
CO[C@@H]1CN(C)C(=O)c2ccc(NC(=O)NC(C)C)cc2OC[C@H](C)NC[C@@H]1C	-56.6
C[C@H](CO)N1C[C@H](C)[C@@H](CN(C)S(C)(=O)=O)Oc2ncc(-c3cccc(F)c3)cc2C1=O	-59.1

Assay outcomes as filed in PubChem.
